# Source: PubChem
# Shown is part of a subset that was picked to be rich in hits.
# mHTT-CaM PPI inh – mutant huntingtin-calmodulin interaction inhibitors – biochemical, AlphaScreen, primary screen; P42858; AlphaScreen His-mHTT/GST-CaM binding, luminescence; inhibition, % at 15 µM; 190,000 tested, 3.6% active; AID 1671202, 2021
# Pf apPOL block – Pf-apPOL inhibitors, biochemical, fluorescence; Recombinant Pf-apPOL, molecular beacon fluorescence, 1.5 h; 210,000 tested, 0.25% active; Plasmodium falciparum apicoplast DNA polymerase (apPOL); inhibition, % at 10 µM; AID 1794808, 2022
# Hits are given with their value; n = inactive; x = no result shown; ! = not confirmed by another sample. Rule as the data show it: active = inhibition above about 50%; inactive = the rest.
SMILES,mHTT-CaM PPI inh,Pf apPOL block
N#CC1=C(S)NC(O)(c2ccccc2)C([n+]2ccc3ccccc3c2)C1c1ccc(F)cc1 (stereo unspecified),75.0,n
O=C(N/C(=C\c1ccc(Br)cc1)c1nc2ccccc2o1)c1ccco1,94,n
Cc1ccc2nc(NC(=O)CSc3ccc(NC(=O)C4CC4)nn3)sc2c1,n,n
CCn1cc2c3c(cccc31)CN(C(=O)Cc1ccc(F)cc1)CC2,64,n
Cc1cc(C(=O)Nc2ccc3scnc3c2)no1,n,n
CCOc1ccc2nc(C(=O)NC(C)C)cn2n1,n,n
Cn1nc(C(=O)NCc2ccc(F)cc2)c2c1CCN(C(=O)c1ccc(Cl)cc1)C2,n,n
Cc1cccc(C)c1NC(=O)COc1ccc(Br)cc1Cl,n,n
CC(C)(Oc1ccc(Cl)cc1)C(=O)N1CCN(c2cccc(Cl)c2)CC1,n,n
CCc1nc(C2CCCN(C(=O)Cc3c[nH]c4ccccc34)C2)n[nH]1 (stereo unspecified),60.6,n
Cc1cccc(-c2nc(C)c(C(=O)N(C)C)s2)c1,n,n
COc1cc2c(cc1OC)C(COc1ccc(F)cc1)N(C(=O)C1CC1)CC2 (stereo unspecified),n,n
COC(=O)c1nc2n(n1)C(c1ccc(Cl)cc1)C1=C(CCCC1=O)N2 (stereo unspecified),n,n
Cc1ccccc1C(=O)N1CCCC(C)(C(=O)NCc2cccc(F)c2)C1 (stereo unspecified),n,n
O=C(O)c1cc(-c2ccc(-c3c(-c4ccco4)noc3-c3ccccc3)cc2)nc2ccccc12,69,74
Cc1ccc(C(=O)N2CCC(c3nc(C(=O)N4CCCCC4)c(C)o3)CC2)cc1F,n,n
COc1cc(-c2cc3ccccn3c2)cc(OC)c1OC,61,n
COc1cccc(C(=O)N2CCN(c3ccc(Nc4ccccn4)nn3)CC2)c1OC,n,n
CN1C2=NCCN2C(=O)c2cc(Cl)ccc21,x,n
COc1cccc(-c2noc(C3CCCN3C(=O)NCc3ccc(F)cc3)n2)c1 (stereo unspecified),76,n
CC(=O)Nc1ccc(-c2ccc(NC(C)=O)c(C)c2)cc1C,n,n
CCOc1cc(/C=C2/SC(=Nc3ccccc3)NC2=O)ccc1OC,n,n
O=[N+]([O-])c1cc([N+](=O)[O-])c2cccnc2c1Nc1ccccc1,n,n
COc1ccccc1C(c1c(O)cc(C)n(Cc2ccco2)c1=O)N1CCN(C)CC1 (stereo unspecified),n,n
COc1cc(OC)c2ccc(=O)oc2c1C(CC(=O)N1CCN(c2ccccc2)CC1)c1ccc2c(c1)OCO2 (stereo unspecified),69.7,n
SMILES,mHTT-CaM PPI inh,Pf apPOL block
CCN(CC)CCn1c(-c2ccccc2)csc1=Nc1ccccc1,n,n
CCOc1cccc(CN2CCC(c3nc4cccnc4n3CC)C2)c1 (stereo unspecified),n,n
Cc1cccc(NC(=O)C2C(c3ccccc3)C2(Cl)Cl)c1C (stereo unspecified),n,67
COc1cc(C(c2c(C)[nH][nH]c2=O)c2c(C)[nH][nH]c2=O)ccc1O,n,n
Cc1ccc2nc(-c3ccc(C)o3)c(NC(=O)C3CCCC3)n2c1,n,n
COc1cccc(CN2CCCCC2c2nc(C(C)C)no2)c1 (stereo unspecified),n,n
CCc1ccc(C2=C/C(=C\c3ccc(C)o3)C(=O)O2)cc1,69,n
Cc1c(C)n(CC(O)CNC2CCCCC2)c2ccccc12 (stereo unspecified),n,n
Cn1c(=O)[nH]c(=O)c2c1nc(SCC(O)CO)n2CC(N)=O (stereo unspecified),n,65
NS(=O)(=O)c1cc(C(=O)N2CCc3ccccc32)c(Cl)cc1Cl,60.0,n
CCc1onc(C)c1C1CCCN1Cc1ccc(N(CC)CC)cc1 (stereo unspecified),67,n
CCOC(Cn1c(SCC#N)nc2ccccc2c1=O)OCC,n,n
COc1cccc(C2C=C(c3ccc(Br)cc3)Nc3ncnn32)c1OC (stereo unspecified),66,n
Cc1cccc(-n2nc3c(c2NC(=O)C2CCCCC2)CS(=O)C3)c1C (stereo unspecified),n,n
COC(=O)[C@H]1CC=C[C@H]2CCN(Cc3ccc(Cl)c(Cl)c3)C(=O)[C@@H]12,68,n
Cc1ccccc1CSCc1ccc(C(=O)N2CCC(c3ccncc3)CC2)o1,58,n
Cc1cc(C(=O)N2CCC(COCc3ccccc3)CC2)no1,n,n
CCOc1ncccc1CNC(=O)C1(c2ccc(OC)cc2)CC1,n,n
CSc1ccc(NC(=O)N2CC3CC2CC3NC(=O)c2ccccc2)cc1 (stereo unspecified),n,n
COc1ccc(CNC(=O)c2cc(-c3cccnc3)nc3ccccc23)cc1,70.0,n
Cn1nc(-c2nc(-c3ccccc3)no2)c2c1CCN(S(=O)(=O)c1cccc(F)c1)C2,n,n
COc1ccccc1C1=NN(C(=O)CN2CCOCC2)C(c2ccccc2Cl)C1 (stereo unspecified),n,n
CCC(=O)N1CCCC1c1nc2cc(-c3cccc(F)c3)ccc2o1 (stereo unspecified),n,n
CN(C)c1cccc(C(=O)Nc2nccs2)c1,n,n
CC(=O)Nc1nc2cc3sc(NC(C)=O)nc3cc2s1,n,53.4!
SMILES,mHTT-CaM PPI inh,Pf apPOL block
COc1ccc(OC)c(NC(=O)C2CCN(c3cc(N4CCCC4)ncn3)CC2)c1,n,n
CCOc1ccc(-c2c(C#N)c(N)nc(SCC(=O)c3ccc(C)cc3)c2C#N)cc1,n,n
Cc1ccc(C)c(N=C2C(=O)Nc3ccc(Br)cc32)c1,n,n
Cc1ccc(O)c(N=Cc2cc3c(cc2[N+](=O)[O-])OCO3)c1,99,n
NS(=O)(=O)c1cc(Cl)ccc1I,x,n
O=C(O)CC(NCc1ccc(Cl)c([N+](=O)[O-])c1)c1cccs1 (stereo unspecified),n,n
COc1ccc(-c2csc3c(=O)n(CC(=O)N4CCCCC4)cnc23)cc1,n,n
COc1cc(OC)cc(C(=O)N2CCc3cn(C)c4cccc(c34)C2)c1,55,n
Cc1ccc(C)c(S(=O)(=O)N=C2C=CC(=O)c3ccccc32)c1,96,n
O=C(c1ccc([N+](=O)[O-])cc1Cl)N1CCc2ccccc21,n,n
N#CC1=C(N)Oc2c(C=Nc3ccccc3)ccc(O)c2C1c1ccccc1[N+](=O)[O-] (stereo unspecified),100,n
CC(=O)c1ccc(NS(=O)(=O)c2ccc3[nH]c4c(c3c2)CCCCC4)cc1,70,n
Cc1nc2sccn2c1-c1csc(Nc2ccccn2)n1,n,n
CC(=O)N1CCCC2(CC(c3ccc(Cl)cc3)=CO2)C1 (stereo unspecified),n,n
Cc1ccsc1CN1CCc2nc(N3CCN(c4ccc(F)cc4)CC3)ncc2C1,n,n
COC1CCCCC1Nc1ccc2c(c1)CCC2 (stereo unspecified),52,x
CC1CN(C(=O)Nc2ccc(Cl)cc2)CC1c1nc(-c2ccncc2)no1 (stereo unspecified),n,n
COc1cccc(CN2CCc3nc(N4CCC(C)CC4)ncc3C2)c1OC,n,n
